# In PubChem BioAssay (Tox21):
# Inconclusive results are not listed. Activity calls are given as the source filed them. The call rests on the fitted dose curve; in most records, active means well fitted activation curve with a large enough effect in the signal ratio in the repeat runs, with a control signal flat (not every such curve was filed as active); inconclusive means weak or mixed curves; inactive means flat fitted curve, though single readings scatter; the % refers to the signal ratio.
# Test: qHTS assay for small molecule activators of the heat shock response signaling pathway (AID 743210)
# Details: HeLa HSE-bla reporter, beta-lactamase ratio, 5 h; series mostly up to 62.6 µM
# Description: U.S. Tox21 Program National Center for Advancing Translational Sciences [NCATS] NIH Chemical Genomics Center [NCGC] U.S. Environmental Protection Agency [EPA] National Institutes of Environmental Health Sciences [NIEHS] National Toxicology Program [NTP] U.S. Food and Drug Administration [FDA] Tox21 Assay Overview: Various chemicals, environmental and physiological stress conditions may lead to the activation of heat shock response/ unfolded protein response (HSR/UPR). There are three heat shock transcription factors (HSFs) (HSF-1, -2, and -4) mediating transcriptional regulation of the human HSR. To identify the compounds that activate HSR signaling, HSE-bla HeLa cell line (Invitrogen, Carlsbad, CA, USA) containing a beta-lactamase reporter gene under the control of the heat shock response elements was used to screen the Tox21 10K compound library.
# Tox21 Assay Protocol Summary: The CellSensor HSE-bla HeLa cells (Invitrogen, Carlsbad, CA, USA) were dispensed at 1500 cells/6uL/well into 1536-well black wall/clear bottom plates using a Multidrop combi (Thermo Fisher Scientific, Waltham, MA) dispenser. After the assay plates were incubated at 37 C and 5% CO2 overnight, 23 nL of compounds dissolved in DMSO, positive controls or DMSO only was transferred to the assay plate by a Pintool station (Kalypsys, San Diego, CA). The plates were incubated at 37 C for 5 h. After 1 uL of LiveBLAzerTM B/G FRET substrate was added using a Flying Reagent Dispenser (Beckman Coulter, Indianapolis, IN, USA), the plates were incubated at room temperature for 2.5 h, and fluorescence intensity was measured by an Envision plate reader (PerkinElmer, Shelton, CT).
row,Structure (SMILES),outcome
1,Clc1cccc(Cl)c1Cl,inactive
2,O=c1ccc(=O)[nH][nH]1,inactive
3,CCCCN(CCCC)SN(C)C(=O)Oc1cccc2c1OC(C)(C)C2,inactive
4,Cc1[nH]c(=O)n(C(C)(C)C)c(=O)c1Cl,inactive
5,O=[N+]([O-])c1ccc([As](=O)(O)O)cc1,inactive
6,Cc1cc(-c2cc(C)c(N)c(C)c2)cc(C)c1N,inactive
7,CC(=O)C=C(C)C,inactive
8,O=C(NC(=O)c1c(F)cccc1F)Nc1cc(Cl)c(OC(F)(F)C(F)C(F)(F)F)cc1Cl (stereo not given),inactive
9,CCNc1nc(NC(C)(C)C)nc(SC)n1,inactive
10,C#CC(C)(C)NC(=O)c1cc(Cl)cc(Cl)c1,inactive
11,CCCN(CCC)c1c([N+](=O)[O-])cc(C(F)(F)F)cc1[N+](=O)[O-],inactive
12,Cc1ccc(N)cc1N,inactive
13,CCN(CC)CCO,inactive
14,Cn1cc(-c2ccccc2)c(=O)c(-c2cccc(C(F)(F)F)c2)c1,inactive
15,CCCCOC(=O)c1ccccc1C(=O)OCCCC,inactive
16,CCC[N+](=O)[O-],inactive
17,Nc1ccc(Oc2ccc(N)cc2)cc1,inactive
18,CN(C)N=O,inactive
19,c1ccc2c(c1)oc1ccccc12,inactive
20,CCC(C)(CC)c1cc(NC(=O)c2c(OC)cccc2OC)on1,inactive

row,Structure (SMILES),outcome
1,C=CC(N)=O,inactive
2,Cc1ccc([N+](=O)[O-])cc1C,inactive
3,CC(C)=C[C@@H]1[C@@H](C(=O)OCc2coc(Cc3ccccc3)c2)C1(C)C,inactive
4,Nc1c(Cl)c(Cl)nc(C(=O)O)c1Cl,inactive
5,CCCCCCCCCl,inactive
6,Clc1ccc(Cl)cc1,inactive
7,CC(C#N)CCC#N (stereo not given),inactive
8,CCCCN(CC)C(=O)SCCC,inactive
9,C[C@]12CC[C@H]3[C@@H](CC[C@@]45O[C@@H]4C(O)=C(C#N)C[C@]35C)[C@@H]1CC[C@@H]2O,inactive
10,COC(=O)NC(=S)Nc1ccccc1NC(=S)NC(=O)OC,inactive
11,CNC(=O)Oc1ccccc1OC(C)C,inactive
12,CCc1cccc(C)c1N(C(=O)CCl)C(C)COC (stereo not given),inactive
13,O=NN1CCCCCCC1,inactive
14,CC(C)(Cl)Cl,inactive
15,CC(C)N1C(=O)c2ccccc2NS1(=O)=O,inactive
16,CCCN(CCC)N=O,inactive
17,CN(N=O)c1ccccc1,inactive
18,Cc1cccc([N+](=O)[O-])c1,inactive
19,Oc1ccccc1Cl,inactive
20,CCCCCOC(=O)c1ccccc1C(=O)OCCCCC,inactive
